Screening data: PubChem BioAssay, several laboratories
PolyA inhibitor: inhibitors of polyadenylation in S. cerevisiae; S. cerevisiae SKY197-pL101 polyadenylation reporter, beta-gal luminescence; efflux-impaired pdr1/pdr3 knockout yeast; score 100 = 6 SD above DMSO; activity score, % at 12 µM; actives 0.02% (n = 300,000); AID 1875;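 active = lowest replicate activity score at least 50, where 100 means six control SD above control mean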;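 note: yeast exposed to compound for 9 h at 30 °C; higher score means more reporter readthrough which indicates perturbed polyadenylation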
PfM18AAP inh: PfM18AAP enzyme inhibition; AID 1822; recombinant PfM18AAP, H-Glu-NHMec fluorogenic cleavage; inhibition, % at 7.35 µM; actives 1.2% (n = 290,000);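 active = inhibition above the campaign mean inhibition over all tested compounds plus 3 SD, cut at about 28% in these data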;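 note: 0% = plate median of test compound wells and 100% = 2 mM ZnCl2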
CaV13 FRET inh: Primary screen for inhibitors of IQ motif and Ca2+-dependent inactivation inhibitor domain binding in CACNA1D, Förster resonance energy transfer in living cells, …. HEK cells, CFP/YFP FRET ICDI-IQ, plate reader, 10 min; percent FRET-ratio fall versus neutral wells. inhibition, % at 12.3 µM. actives 0.098% (n = 340,000);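 active = mean replicate inhibition of at least 30% and at least 1% of replicates passing that level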;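 note: 0% = median of the neutral control wells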
IDE inh: cellular human IDE inhibition; inhibition, % at 5.59 µM; actives 0.41% (n = 320,000); HEK cells, FAbetaB cleavage, fluorescence polarization; AID 434962;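 active = percent inhibition above the average of all tested compounds plus 3 SD, set per screening campaign, cut at about 16% in these data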;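 note: IDE supplied by intact live HEK cells; FP after avidin binding of uncleaved biotin substrate so inhibition keeps polarization high; 0% = DMSO wells and 100% = 60 µM reference IDE inhibitor Ii1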
ALR H2O2 inh: human ALR oxidase inhibition via reduced H2O2; P55789; actives 3.8% (n = 290,000); purified ALR, DTT oxidation, H2O2 HRP-luminol luminescence; inhibition, % (no concentration beside the values); AID 485317;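 active = mean replicate inhibition above about 79%, with every replicate also reaching it, limit read from the data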
IDE cell activ: IDE (human) activation, cell-based. HEK cells, FAbeta-B cleavage, fluorescence polarization; 0% vehicle, 100% cell-free pure enzyme wells. AID 493087. activation, % at 5.96 µM. actives 0.073% (n = 340,000);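 active = activation above the mean of all tested compounds plus 3 SD, set per screening campaign, cut at about 17% in these data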
Numbers without * were called inactive. In the library only some 4.1% were active in any assay of this set; here they are far more common.

Screening Cc1noc(C)c1COC(=O)CCOc1ccccc1 returned PolyA inhibitor 8, PfM18AAP inh -2, CaV13 FRET inh -4, IDE inh -6, ALR H2O2 inh 3 and IDE cell activ 5.
CCCCC(=O)N/N=C/c1ccc(-c2ccc([N+](=O)[O-])cc2)o1 was read as PolyA inhibitor -2, PfM18AAP inh 1, CaV13 FRET inh -22, IDE inh 5, ALR H2O2 inh -1 and IDE cell activ 2.
COc1ccc(Nc2cc(C(=O)NCCCN3CCN(C)CC3)c3ccccc3n2)c(OC)c1 was read as PolyA inhibitor -7, PfM18AAP inh 5, CaV13 FRET inh 0, IDE inh 6, ALR H2O2 inh 81* and IDE cell activ 3.
CN(C(=O)c1ccc(NC(=O)C2CCCN(C(=O)OC(C)(C)C)C2)cc1)C1CCCCC1 (centres undefined) was read as CaV13 FRET inh -3, IDE inh -3, ALR H2O2 inh -10 and IDE cell activ 3.
For Nc1ccc2nc(SCc3ccccc3F)sc2c1 the results were PolyA inhibitor -5, PfM18AAP inh 3, CaV13 FRET inh -5, IDE inh 9, ALR H2O2 inh 99* and IDE cell activ 0.
`Cc1ccc(S(=O)(=O)N2C(=O)CCC2C(=O)O/N=C(\N)c2ccccc2)cc1` (centres undefined) gave PolyA inhibitor -18, PfM18AAP inh -4, IDE inh 2, ALR H2O2 inh -1 and IDE cell activ 0.
Screening CCS(=O)CCSc1nc2ccccc2s1 (centres undefined) returned PolyA inhibitor -12, PfM18AAP inh 8, CaV13 FRET inh -4, IDE inh 6, ALR H2O2 inh 99* and IDE cell activ -1.
For Nc1ccc(N(CCO)CCO)cc1 the results were PolyA inhibitor 7, PfM18AAP inh 21, CaV13 FRET inh -19, IDE inh -1, ALR H2O2 inh 97* and IDE cell activ 2.
For Cc1ncc(CSc2nc3ccccc3[nH]2)c(N)n1 the results were PolyA inhibitor -2, PfM18AAP inh -2, CaV13 FRET inh -5, IDE inh 0, ALR H2O2 inh 88* and IDE cell activ 0.
For CCOC(=O)c1ccc(NC(=O)CSC2=NC(=O)C(CC)C(=O)N2)cc1 (centres undefined) the results were PolyA inhibitor 23, PfM18AAP inh 22, CaV13 FRET inh -4, IDE inh 3, ALR H2O2 inh 99* and IDE cell activ 3.
For Nc1ccc(SCC(=O)Nc2cccc([N+](=O)[O-])c2)cc1 the results were PolyA inhibitor 8, PfM18AAP inh -4, IDE inh 1, ALR H2O2 inh 99* and IDE cell activ 4.
`Cc1ccc(C(=O)N2CCCC(Nc3ccc(F)c(F)c3)C2)cn1` (centres undefined) gave PolyA inhibitor 13, PfM18AAP inh -1, CaV13 FRET inh -3, IDE inh 1, ALR H2O2 inh 14 and IDE cell activ 2.
Screening CCOc1ccc2nc(N3C(=O)C(O)=C(C(=O)c4ccco4)C3c3ccco3)sc2c1 (centres undefined) returned CaV13 FRET inh -4, IDE inh 2, ALR H2O2 inh 6 and IDE cell activ 4.
For Cc1cccc(N2CCN(C(=O)c3ccc(NC(=O)C4CCCO4)cc3)CC2C)c1 (centres undefined) the results were PolyA inhibitor -3, PfM18AAP inh -1, CaV13 FRET inh -3, IDE inh 15, ALR H2O2 inh 99* and IDE cell activ 1.
`COC(=O)c1c(NS(=O)(=O)Cc2ccccc2)sc2c1CCCC2` gave PolyA inhibitor -23, PfM18AAP inh 5, IDE inh 2, ALR H2O2 inh 91* and IDE cell activ -2.
Screening Cc1ccc(OCCC(=O)N2CCN(c3ccc(O)cc3)CC2)cc1 returned PolyA inhibitor -7, PfM18AAP inh 13, CaV13 FRET inh -13, IDE inh -4, ALR H2O2 inh 100* and IDE cell activ 9.
Cc1ccc(C2c3c(oc4ccccc4c3=O)C(=O)N2c2nnc(C(C)C)s2)o1 (centres undefined) was read as PolyA inhibitor 4, PfM18AAP inh -7, CaV13 FRET inh -2, IDE inh -1, ALR H2O2 inh 97* and IDE cell activ -5.
Cn1ccnc1SCC(=O)Nc1ccc(Oc2ccccc2)cc1 was read as PolyA inhibitor -4, PfM18AAP inh 7, CaV13 FRET inh -4, IDE inh 2, ALR H2O2 inh 99* and IDE cell activ 1.
`CCC(C)(C)n1nnnc1CN1CCc2ccccc21` gave PolyA inhibitor 16, PfM18AAP inh -6, IDE inh 0, ALR H2O2 inh 98* and IDE cell activ 1.
CCc1[nH]nc(C(=O)N2CCCC(Nc3cccc(F)c3)C2)c1C (centres undefined) was read as PolyA inhibitor -8, PfM18AAP inh -2, IDE inh 1, ALR H2O2 inh 99* and IDE cell activ 2.
Cc1c(O)nc(SCC(=O)Nc2nccs2)n(-c2ccccc2F)c1=O was read as PolyA inhibitor 17, PfM18AAP inh 0, ALR H2O2 inh 99* and IDE cell activ 0.
Screening COC(=O)Nc1ccc(S(=O)(=O)Nc2ccc(O)cc2)cc1 returned PolyA inhibitor 20, PfM18AAP inh -7, IDE inh 0, ALR H2O2 inh 89* and IDE cell activ 6.
CN(C)c1ccc(C(=O)N/N=C/c2ccccn2)cc1 was read as PolyA inhibitor -6, PfM18AAP inh 8, CaV13 FRET inh -12, IDE inh 1, ALR H2O2 inh 49 and IDE cell activ 3.
For COc1cc(/C=C2/C(=O)NN(c3ccc(Cl)cc3)C2=O)cc(Br)c1O the results were PolyA inhibitor 0, PfM18AAP inh 9, CaV13 FRET inh -6, IDE inh 4, ALR H2O2 inh 98* and IDE cell activ -5.
`COc1cccc(N2CCN(C(=O)CCC(=O)c3ccc(Cl)s3)CC2)c1` gave CaV13 FRET inh -5, IDE inh 4, ALR H2O2 inh 57 and IDE cell activ 0.
`COc1cc(/C=N/NC(=O)c2cnccn2)ccc1O` gave PolyA inhibitor 13, PfM18AAP inh 10, CaV13 FRET inh -4, IDE inh 8, ALR H2O2 inh -16 and IDE cell activ 2.
COc1ccc(NC(=O)CSc2n[nH]c(=O)n2C2CC2)cc1OC was read as CaV13 FRET inh -4, IDE inh -3, ALR H2O2 inh 1 and IDE cell activ 0.
